Results reported in PubChem BioAssay (EPA / NIEHS).
Results filed as inconclusive are left out. Active and inactive are the calls of the source. The calls were made as follows, unless noted: active = hit-call score of the fitted dose curve at least 0.9, where 1 is the maximum; inconclusive = response in the unintended direction; inactive = score below 0.9.

Experiments:
[1] = target: Estrogen receptor beta (Homo sapiens) (UniProt Q92731); test: OT_ER_ERbERb_1440: Odyssey Thera (OT) 24-hour HEK293T Protein-Complementation Assay for Estrogen Receptor-beta/-beta Homodimer (AID 2283380);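 also: fluorescence gain from ER beta LBD homodimer complementation read by laser scanning cytometry; scored as signal increase over DMSO baseline for both agonists and antagonists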
Outline: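 Fluorescence increase, nuclear for agonists or whole-cell for antagonists, relative to DMSO vehicle, quantified by laser scanning cytometer after fixation and Draq5 staining. Readout from 24 h treatment of HEK293T cells carrying complementation-paired ER beta LBD (aa 310-547).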

[2] = target: Estrogen receptor (Homo sapiens) (UniProt P03372); test: OT_ERa_GFPERaERE_0480: Odyssey Thera (OT) 8-hour HeLa Transcription Induction Assay for Estrogen Receptor (AID 2283381; active = hit-call score of the fitted dose curve at least 0.9, where 1 is the maximum; inactive = score below 0.9)
Outline: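 Fluorescence microscopy with high-content image analysis measures ERE-driven GFP induction in HeLa cells at 8 h post-dose. Increases fitted against DMSO baseline.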

[3] = target: Estrogen receptor (Homo sapiens) (UniProt P03372); test: OT_ERa_GFPERaERE_0120: Odyssey Thera (OT) 2-hour HeLa Transcription Induction Assay for Estrogen Receptor (AID 2283382)
Outline: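 Fluorescence-microscopy images of the GFP-ERα/ERE reporter, scored by high-content image algorithms, give the readout. HeLa exposure lasted 2 h, and only signal increase over DMSO was fitted.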

[4] = target: Retinoic acid receptor RXR-alpha (Homo sapiens) (UniProt P19793); test: OT_NURR1_NURR1RXRa_1440: Odyssey Thera (OT) 24-hour HEK293T Protein Complementation Assay for Nurr1/retinoid X receptor (RXR) (AID 2283386)
Outline: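 Gain in fluorescence, fitted relative to DMSO, reflects Nurr1–RXRα association in HEK293T cells after 24 h dosing. Bait and prey are each linked to a reporter-protein fragment that reassembles on interaction.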

[5] = target: Peroxisome proliferator-activated receptor gamma (Homo sapiens) (UniProt P37231); test: OT_PPARg_PPARgSRC1_0480: Odyssey Thera (OT) 8-hour Protein-Complementation Assay for Peroxisome Proliferator-activated Receptor Gamma / SRC-1 Co-activator (AID 2283387);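 also: nuclear to cytoplasmic split Venus YFP fluorescence ratio reporting PPARg SRC-1 interaction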
Outline: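 Read-out: 488 nm N/C fluorescence ratio from complemented Venus YFP fragments, ≥350 cells per image, gain-of-signal fitted against DMSO baseline. Fusions of PPARg/SRC-1 with IFP1/IFP2 expressed transiently in HEK293T; compounds applied 8 h.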

[6] = target: Peroxisome proliferator-activated receptor gamma (Homo sapiens) (UniProt P37231); test: OT_PPARg_PPARgSRC1_1440: Odyssey Thera (OT) 24-hour Protein-Complementation Assay for Peroxisome Proliferator-activated Receptor Gamma/ SRC-1 Co-activator (AID 2283388);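 also: nuclear to cytoplasmic ratio of reconstituted Venus YFP fluorescence in fixed imaged cells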
Outline: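 Cells carrying the PPARg/SRC-1 fragment-complementation reporter receive compound for 24 hours, are fixed and counterstained with Draq5, then imaged. Increased nuclear relative to cytoplasmic YFP fluorescence above DMSO baseline indicates binding activity.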

[7] = target: Bile acid receptor (Homo sapiens) (UniProt Q96RI1); test: OT_FXR_FXRSRC1_0480: Odyssey Thera (OT) 8-hour HEK293T Protein-Complementation Assay for Farnesoid X receptor/SRC-1 Co-activator (AID 2283383)
Outline: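 Binding of FXR to coactivator SRC-1 was read as fluorescence from a reconstituted split reporter in HEK293T cells, 8 h after chemical addition. Only increases in signal versus DMSO were fit.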

[8] = target: Bile acid receptor (Homo sapiens) (UniProt Q96RI1); test: OT_FXR_FXRSRC1_1440: Odyssey Thera (OT) 24-hour HEK293T Protein-Complementation Assay for Farnesoid X receptor/SRC-1 Co-activator (AID 2283384)
Outline: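 Protein-fragment complementation: FXR and SRC-1 fused to reporter fragments that reassemble on interaction, read by fluorescence intensity. Human HEK293T cells measured 24 h post-dose; positive-direction fit versus DMSO.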

[9] = target: Retinoic acid receptor RXR-alpha (Homo sapiens) (UniProt P19793); test: OT_NURR1_NURR1RXRa_0480: Odyssey Thera (OT) 8-hour HEK293T Protein Complementation Assay for Nurr1/retinoid X receptor (RXR) (AID 2283385)
Outline: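 Interaction of Nurr1 with RXRα read as reconstituted reporter fluorescence in a HEK293T fragment-complementation system, 8 h post-treatment; increase over DMSO baseline analysed.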

Measured: AC50

Sequence of Estrogen receptor (Homo sapiens) (P03372 whole entry, looked up): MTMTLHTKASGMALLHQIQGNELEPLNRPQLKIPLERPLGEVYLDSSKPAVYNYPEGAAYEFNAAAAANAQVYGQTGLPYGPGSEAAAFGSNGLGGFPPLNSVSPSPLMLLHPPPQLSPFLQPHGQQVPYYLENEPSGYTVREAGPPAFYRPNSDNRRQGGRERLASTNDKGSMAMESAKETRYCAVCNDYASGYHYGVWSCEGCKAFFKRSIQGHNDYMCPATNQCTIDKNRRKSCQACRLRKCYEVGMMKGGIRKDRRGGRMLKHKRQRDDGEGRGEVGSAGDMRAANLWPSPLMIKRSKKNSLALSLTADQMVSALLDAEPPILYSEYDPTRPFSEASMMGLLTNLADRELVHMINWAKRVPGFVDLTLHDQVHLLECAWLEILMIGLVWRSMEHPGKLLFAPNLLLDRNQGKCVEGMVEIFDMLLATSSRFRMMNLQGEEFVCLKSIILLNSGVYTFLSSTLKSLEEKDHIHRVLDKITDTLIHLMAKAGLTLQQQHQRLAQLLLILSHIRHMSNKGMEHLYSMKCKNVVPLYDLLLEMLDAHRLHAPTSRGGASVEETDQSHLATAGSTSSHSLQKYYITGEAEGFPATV
Sequence of Retinoic acid receptor RXR-alpha (Homo sapiens) (P19793 whole entry, looked up, the tested form may be a part): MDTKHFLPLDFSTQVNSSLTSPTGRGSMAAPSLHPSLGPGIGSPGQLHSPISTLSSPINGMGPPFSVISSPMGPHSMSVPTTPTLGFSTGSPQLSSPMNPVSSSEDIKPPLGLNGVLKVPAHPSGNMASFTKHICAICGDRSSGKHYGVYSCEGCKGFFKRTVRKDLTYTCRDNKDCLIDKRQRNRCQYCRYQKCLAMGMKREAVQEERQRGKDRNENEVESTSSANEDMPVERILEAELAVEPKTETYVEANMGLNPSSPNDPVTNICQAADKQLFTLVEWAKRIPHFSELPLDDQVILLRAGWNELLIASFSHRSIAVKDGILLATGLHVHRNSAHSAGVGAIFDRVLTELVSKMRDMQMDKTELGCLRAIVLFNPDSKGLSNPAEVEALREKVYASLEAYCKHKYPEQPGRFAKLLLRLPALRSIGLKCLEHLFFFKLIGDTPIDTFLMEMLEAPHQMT
Sequence of Peroxisome proliferator-activated receptor gamma (Homo sapiens) (P37231 whole entry, looked up, the tested form may be a part): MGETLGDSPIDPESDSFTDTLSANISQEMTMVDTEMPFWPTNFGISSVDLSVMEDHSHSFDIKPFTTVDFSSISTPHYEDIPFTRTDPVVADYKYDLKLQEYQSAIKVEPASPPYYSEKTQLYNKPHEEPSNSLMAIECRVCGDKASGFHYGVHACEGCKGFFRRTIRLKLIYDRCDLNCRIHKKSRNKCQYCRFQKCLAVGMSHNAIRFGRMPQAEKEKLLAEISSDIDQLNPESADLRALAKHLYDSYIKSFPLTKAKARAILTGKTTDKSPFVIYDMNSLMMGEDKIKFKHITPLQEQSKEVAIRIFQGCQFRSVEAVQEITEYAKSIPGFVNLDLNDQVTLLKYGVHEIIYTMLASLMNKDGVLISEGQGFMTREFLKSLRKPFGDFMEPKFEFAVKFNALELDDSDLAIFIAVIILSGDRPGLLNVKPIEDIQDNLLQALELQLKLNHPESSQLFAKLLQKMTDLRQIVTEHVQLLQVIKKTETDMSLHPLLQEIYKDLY
Sequence of Estrogen receptor beta (Homo sapiens) (Q92731 whole entry, looked up, the tested form may be a part): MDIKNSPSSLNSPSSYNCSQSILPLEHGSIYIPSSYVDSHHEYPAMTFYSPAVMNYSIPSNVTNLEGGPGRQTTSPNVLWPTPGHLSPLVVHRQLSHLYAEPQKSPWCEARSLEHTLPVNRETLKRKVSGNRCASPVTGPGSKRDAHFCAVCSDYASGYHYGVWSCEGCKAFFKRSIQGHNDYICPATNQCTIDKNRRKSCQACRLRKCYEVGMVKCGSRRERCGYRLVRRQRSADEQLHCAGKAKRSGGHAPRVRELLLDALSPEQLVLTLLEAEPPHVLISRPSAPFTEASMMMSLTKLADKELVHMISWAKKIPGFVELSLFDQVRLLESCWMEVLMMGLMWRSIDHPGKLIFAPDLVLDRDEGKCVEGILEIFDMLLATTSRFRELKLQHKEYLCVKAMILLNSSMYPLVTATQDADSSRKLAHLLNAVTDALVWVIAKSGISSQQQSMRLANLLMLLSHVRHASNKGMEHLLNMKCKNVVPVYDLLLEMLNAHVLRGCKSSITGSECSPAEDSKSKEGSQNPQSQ
Sequence of Bile acid receptor (Homo sapiens) (Q96RI1 whole entry, looked up, the tested form may be a part): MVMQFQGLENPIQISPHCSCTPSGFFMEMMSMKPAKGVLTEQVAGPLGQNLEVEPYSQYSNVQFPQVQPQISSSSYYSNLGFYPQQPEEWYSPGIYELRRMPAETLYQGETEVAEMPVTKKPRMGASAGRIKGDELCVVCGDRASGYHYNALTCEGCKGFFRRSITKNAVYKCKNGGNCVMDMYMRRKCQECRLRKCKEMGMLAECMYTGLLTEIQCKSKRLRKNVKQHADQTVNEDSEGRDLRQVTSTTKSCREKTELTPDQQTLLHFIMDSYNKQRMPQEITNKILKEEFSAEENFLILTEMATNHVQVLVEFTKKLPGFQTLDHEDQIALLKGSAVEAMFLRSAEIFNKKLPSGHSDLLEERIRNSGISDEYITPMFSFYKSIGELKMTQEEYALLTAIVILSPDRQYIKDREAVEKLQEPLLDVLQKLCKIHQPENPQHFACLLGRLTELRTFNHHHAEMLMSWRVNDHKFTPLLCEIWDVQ

O=C1CCCC1
active: [2] 48.4 µM
inactive: [1] | [3] | [4] | [5] | [6]

COC(=O)c1c(C)cc(O)c(C)c1O
active: [1] 56.4 µM
inactive: [2] | [3] | [5] | [6]

CCCCCc1ccc(Cl)cc1
not listed: [1]
inactive: all other assays above

CC1=CC[C@H]2C[C@@H]1C2(C)C
inactive: [1] | [4] | [5] | [6]
active: [2] 93.4 µM | [3] 93.6 µM

c1ccc2c(c1)ccc1cc3c(ccc4ccccc43)cc12
inactive: [2] | [3] | [7] | [8] | [4]

Cc1cc(C)c(C)cc1C
not listed: [1] | [8]
inactive: all other assays above

O=S(=O)(O)c1ccccc1C=Cc1ccc(-c2ccc(C=Cc3ccccc3S(=O)(=O)O)cc2)cc1
inactive: [1] | [2] | [9] | [5] | [6]
active: [4] 66.8 µM

CCO[Si](C)(OCC)OCC
inactive: [1] | [2] | [3] | [4]

CCCCCCC1(C)CCC(=O)O1 (stereo not drawn)
inactive: [2] | [3] | [5] | [6]

CC1=NN(c2cc(S(=O)(=O)O)ccc2Cl)C(=O)C1N=Nc1ccccc1 (stereo not drawn)
inactive: [1] | [2] | [3] | [5] | [6]

C=C1C2CCC(C2)C1(C)C (stereo not drawn)
inactive: [1] | [2] | [3] | [5] | [6]

O=S1(=O)OC(c2ccc(O)cc2)(c2ccc(O)cc2)c2ccccc21
inactive: [1] | [3] | [4] | [5] | [6]
active: [2] 73 µM

CC(C)C1=CC2=CC[C@@H]3[C@](C)(CCC[C@@]3(C)C(=O)O)[C@H]2CC1
not listed: [1] | [7] | [8]
inactive: all other assays above

C=C[Si](C)(C)O[Si](C)(C)C=C
not listed: [1] | [7] | [8]
inactive: all other assays above

C1CN(SSN2CCOCC2)CCO1
inactive: [2] | [3] | [6]

CCCCCCCCCCOS(=O)(=O)O
inactive: [2] | [3] | [9] | [5] | [6]

Cc1ccc(N/N=c2\c(=O)cc/c(=N/Nc3ccc(S(=O)(=O)O)cc3)c2=O)c(C)c1
inactive: [1] | [2] | [3] | [5] | [6]

c1c[nH]cn1
inactive: [1] | [2] | [3] | [5] | [6]

Cc1cc(C)c(C(=O)O)c(C)c1
inactive: [1] | [4] | [5] | [6]
active: [2] 93 µM | [3] 94.2 µM

OC1CCCCCCCCCCC1
inactive: [2] | [3] | [4] | [5] | [6]
